This is a sample that favours compounds with a hit; in the whole collection about 1.3% have one here.
EPAC2 antag = blocks human EPAC2 exchange factor; hit rate 0.18% among 360,000; Potency, µM (highest dose often 114 µM), without a hit: at the highest dose activity, negative = inhibition, actives largely listed as inhibitors; EPAC2 GEF exchange of Rap1B-BODIPY-GDP, fluorescence; further: on the % scale 0 is the no-effect control and ±100 the full control effect; nearly all actives have a fitted effect of over 45% in size
ALOX12 inh = inhibitors of human 12S-lipoxygenase ALOX12; P18054; purified 12hLO, xylenol orange hydroperoxide absorbance; Potency, µM (doses to about 108 µM), for inactives: at the top dose activity change, negative = inhibition, usual class: inhibitors; hit rate 1.1% among 580,000; further: on the % scale 0 is the no-effect control and ±100 the full control effect
Target sequence (P18054 whole entry, looked up): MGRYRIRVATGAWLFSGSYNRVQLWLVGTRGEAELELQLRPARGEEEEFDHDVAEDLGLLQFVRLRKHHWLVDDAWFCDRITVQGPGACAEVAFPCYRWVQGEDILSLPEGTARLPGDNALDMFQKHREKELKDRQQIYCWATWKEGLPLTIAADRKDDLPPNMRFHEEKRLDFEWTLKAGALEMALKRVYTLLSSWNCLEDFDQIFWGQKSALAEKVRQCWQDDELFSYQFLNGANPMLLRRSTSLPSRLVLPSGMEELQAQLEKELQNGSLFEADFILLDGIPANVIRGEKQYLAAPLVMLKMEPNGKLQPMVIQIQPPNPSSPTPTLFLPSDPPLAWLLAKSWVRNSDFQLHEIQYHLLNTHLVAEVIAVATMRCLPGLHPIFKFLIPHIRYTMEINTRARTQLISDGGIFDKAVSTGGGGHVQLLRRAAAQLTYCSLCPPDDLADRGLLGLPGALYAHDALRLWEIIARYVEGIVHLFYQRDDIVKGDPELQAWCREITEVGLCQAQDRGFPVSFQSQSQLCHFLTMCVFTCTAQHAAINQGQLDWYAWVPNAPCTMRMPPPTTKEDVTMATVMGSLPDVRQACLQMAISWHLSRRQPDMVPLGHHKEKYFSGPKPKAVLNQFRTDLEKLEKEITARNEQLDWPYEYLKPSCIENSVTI
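Purified human 12hLO at 150 nM in 25 mM Hepes, 0.01% Triton X-100, pH 7.0, preincubated 15 min at room temperature with compound. Reaction started with 40 uM arachidonic acid, 30 min at room temperature. Hydroperoxide measured by Fe-xylenol orange, 573/405 nm absorbance ratio.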
EPAC2 agonist = EPAC2 (human) agonism; EPAC2 activation, biochemical qHTS; response scale: 100% = 6.5 mM cAMP response; Potency, µM (titrated, usually from 154 µM), for inactives: at the highest dose activation, most hits filed as activators; hit rate 0.079% among 360,000; further: nearly all actives have a fitted effect of over 50% in size
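Guanine nucleotide exchange by EPAC2 is measured as reduced fluorescence of BODIPY-GDP once it is released from 250 nM Rap1B. Plates are read kinetically for 30 min at room temperature; results are scaled to 6.5 mM cAMP.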
USP1 inh = USP1/UAF1 (human) deubiquitinase inhibition; O94782; recombinant USP1/UAF1, Ub-Rhodamine cleavage fluorescence; Potency, µM (top dose mostly 57.1 µM), for the others: at the top dose activity change, negative = inhibition, usual class: inhibitors; hit rate 0.23% among 390,000; AID 743255; further: on the % scale 0 is the no-effect control and ±100 the full control effect; nearly all actives have a fitted effect of over 60% in size
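In this screen, compounds sit with the deubiquitinase complex (1nM) for 15 min at room temperature before Ub-Rho is added at 150nM final. Fluorescence rise is then followed for 6 reads every 60 seconds.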
EPAC1 antag = blocks human EPAC1 exchange factor; Potency, µM (titrated, usually from 115 µM), inactives show top-dose activity change, negative = inhibition, usual class: inhibitors; hit rate 0.14% among 360,000; AID 720709; EPAC1 GEF assay, Rap1b-BODIPY-GDP exchange fluorescence; O95398;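 further: plate controls were vehicle for no effect and positive control for full effect; nearly all actives have a fitted effect of over 50% in size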
EPAC1 ag = agonists of human EPAC1 | O95398 | EPAC1 agonist qHTS, biochemical assay; response scale: 100% = response to 6.5 mM cAMP | Potency, µM (top dose mostly 154 µM), for the others: at the top dose activation, hits mostly activators | hit rate 0.073% among 360,000 | AID 720707; further: nearly all actives have a fitted effect of over 60% in size
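Nucleotide exchange by EPAC1 (100 nM) on Rap1B–BODIPY-GDP (250 nM) in the presence of 50 uM GDP is tracked fluorescently at 480/540 nm over 30 min. Signals are normalized to a 6.5 mM cAMP control.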
An asterisk follows results filed as active; ? = inconclusive; · = not tested or not shown; ! = a repeat was not active; [ ] = another dose, or the depositor's remark. The call rests on the fitted dose curve; in most records, active means well fitted curve in the direction sought with a large enough effect; inconclusive means small, poorly fitted or top-dose-only effect, or another doubt; inactive means no such curve, though single readings can be large; an effect the other way counts as inactive or inconclusive. Potency means the concentration at half of the fitted maximal effect.

SMILES | EPAC2 antag | ALOX12 inh | EPAC2 agonist | USP1 inh | EPAC1 antag | EPAC1 ag
CC1=CC(=O)C=CC1=Nc1ccc(N(C)C)cc1 | -11.9% | 7.94µM* | -8.6% | · | -12.5% | -8.8%
CCc1nnc(NS(=O)(=O)c2ccc(NC(=S)NC(=O)c3ccc(Br)cc3)cc2)s1 | -15.8% | 5.62µM* | 5.8% | -18.7% | 56.2µM* | 0.7%
COC(=O)c1sc(=S)n(-c2ccc(Br)cc2)c1N | · | 11.2µM* | · | · | · | ·
O=C1c2ccccc2NC(c2ccc(-c3ccc(F)cc3)o2)N1O (centres undefined) | 0.3% | 39.8µM* | 4.8% | · | 14.5% | -19.6%
Cc1ccc(S(=O)(=O)N2CC[C@H](c3nc4ccccc4[nH]3)C2)cc1 | · | -21.7%[176 µM] | · | · | · | ·
COc1cc(/C=C/C(=O)OCCOc2ccc(Cl)cc2)ccc1O | · | 20µM* | · | · | · | ·
CCC(Oc1ccccc1)C(=O)Nc1sc(C(=O)OC)c(C)c1C(=O)OC (centres undefined) | · | 33.4% | · | · | · | ·
CC(=O)Nc1ccc(-c2csc(Nc3ccc(O)c(C(=O)O)c3)n2)cc1 | · | 39.8µM* | · | · | · | ·
O=C(N/N=C/c1cccnc1)c1cc(-c2ccccc2OCc2ccccc2)n[nH]1 | -2.5% | -3.3% | 16.2% | -1.0% | 50.1µM* | 12.0%
COc1ccccc1NS(=O)(=O)c1cccc(-n2c(O)c(C=Nc3ccccc3C(=O)O)c3ccccc3c2=O)c1 | ? | ? | 2.0% | ? | 56.2µM* | 5.0%
CC1CCN(c2nc3ccccc3nc2SCC(=O)N2CCCCCC2)CC1 | · | 30.4% | · | · | · | ·
O=C(c1cccc(S(=O)(=O)Nc2cc(C(F)(F)F)ccc2Cl)c1)N1CCCC1 | · | 13.6% | · | · | · | ·
Cc1ccc(SCCNC(=S)Nc2ccccc2)cc1 | -12.0% | ? | 1.0% | -26.6% | -7.3% | 20.2%
CSC1=N/C(=C\c2cccs2)C(=O)S1 | · | -27.3% | · | · | · | ·
O=C1C(=C(I)I)c2ccccc2-c2ccccc21 | ? | 5.62µM* | ? | 28.2µM* | 25.1µM* | 10.9%
N#C/C(=C\c1ccc(N2CCCCC2)o1)C(=O)Nc1cccc(Br)c1 | 161.1% | -23.0% | ? | 28.2µM* | 85.4% | ?
Cn1c(CCc2ccccc2)nc2cc(NC(=O)c3ccc(C#N)cc3)ccc21 | · | 2.7% | · | · | · | ·
O=C(OCCc1ccccc1)c1ccc([N+](=O)[O-])cc1 | · | -33.1% | · | · | · | ·
COc1ccc(C2NC(=S)NC3=C2CCc2ccccc23)cc1 (centres undefined) | · | 39.8µM* | · | · | · | ·
C=CCOC(=O)c1c(C)[nH]c(C(=O)OCC)c1C | · | -15.8% | · | · | · | ·
CCn1nc(C(=O)Nc2ccc(Cl)cc2C)c2ccccc2c1=O | · | -50.2% | · | · | · | ·
O=C(C1=C(O)C(=O)N(CC2CCCO2)C1c1ccccc1)c1ccco1 (centres undefined) | 0.1% | -27.3% | 6.7% | -7.4% | -4.7% | 11.8%
CCCCOc1ccc(C(=O)N(Cc2ccco2)Cc2ccco2)cc1 | · | 17.8µM* | · | -26.8% | · | ·
CCCOc1ccc(/C=C/C(=O)c2cc(OC)c(OC)c(OC)c2)cc1 | · | 3.5% | · | · | · | ·
CCCOc1ccc(/C=C2/C(=O)ON=C2C)cc1OCC | 1.9% | ? | -5.5% | -25.5% | -6.7% | 0.9%
SMILES | EPAC2 antag | ALOX12 inh | EPAC2 agonist | USP1 inh | EPAC1 antag | EPAC1 ag
COc1ccc(/C=C(/C#N)c2ccc(C(F)(F)F)cn2)cc1 | · | 14.6% | · | · | · | ·
O=C(CN1C(=O)CCC1=O)Nc1ccc(Br)cc1 | 6.5% | 44.7µM* | 1.1% | -18.6% | -1.1% | -0.2%
CCOC(=O)c1c2c(n(C)c1C)C(=O)C(=O)c1ccc(Br)cc1-2 | 15.1% | 0.0% | -9.6% | ? | 11.7% | 1.7%
COC(=O)C1=C(C)NC(=S)NC1c1ccc(-c2cc(Cl)ccc2Cl)o1 (centres undefined) | 3.0% | 17.8µM* | -6.0% | -24.8% | 6.1% | 13.1%
C/C=C(/C(=C/C)c1ccc(O)cc1)c1ccc(O)cc1 | ? | 50.1µM*! | 15.8% | ? | -6.4% | -16.9%
O=C(Cn1sc2ccccc2c1=O)Nc1ccccc1 | 18.6% | 0.891µM* | 18.4% | -6.4% | -20.6% | 5.3%
COCCn1cc2c3c(cccc31)CN(C(=O)c1cc(F)ccc1Cl)CC2 | · | 25.1µM* | · | · | · | ·
CS(=O)(=O)Nc1cccc(-c2cc(NCc3ccccc3)ncn2)c1 | · | 11.2µM* | · | · | · | ·
Cc1ccn(-c2cc(O)c(-n3ccc(C)n3)cc2O)n1 | -1.0% | 2.82µM* | 1.0% | 7.0% | 2.1% | 1.9%
O=C(CSc1nc2ccccc2o1)N(Cc1ccccc1)Cc1ccccc1 | · | -11.0% | · | · | · | ·
Cc1ccn(CCC(=O)O)n1 | -1.2% | -13.5% | 1.6% | -5.5% | -10.3% | 2.2%
Cc1nc(SCCc2nc3ccccc3[nH]2)c2oc3ccccc3c2n1 | -5.5% | 14.1µM* | 8.5% | · | -2.7% | 8.1%
Cc1nnc(N2C(=O)C(O)=C(C(=O)c3ccco3)C2c2ccc(F)cc2)s1 (centres undefined) | 1.6% | ? | 1.1% | -6.6% | 0.3% | 3.0%
S=c1[nH]nc(-c2ccncc2)n1/N=C/C=C/c1ccco1 | 3.5% | ? | 10.5% | -5.6% | -9.7% | 4.3%
CCc1nnc(NS(=O)(=O)c2ccc(NC(=O)c3ccc(Cl)cc3)cc2)s1 | -1.9% | -10.9% | 4.5% | -13.8% | -8.3% | 5.0%
CCOC(=O)c1cnc(SCc2nc(-c3ccc(OC)cc3)oc2C)nc1N | · | 22.2% | · | · | · | ·
CCn1c(SCC(=O)O)nc2c(=O)n(C)c(=O)n(C)c21 | · | -1.2% | · | · | · | ·
Cc1nc(Nc2cnc(/C=C/c3cc(C(=O)Nc4cccc(C(F)(F)F)c4)ccc3C)cn2)cc(N2CCNCC2)n1 | 50.1µM* | · | ? | ? | -21.7% | 8.3%
COc1ccc2ccc(OCc3nc(C(=O)N(C)Cc4cc(C)no4)co3)cc2c1 | · | 31.4% | · | · | · | ·
CC(=O)c1ccc(C(=O)O)s1 | · | 15.8µM* | · | · | · | ·
O=C(CS(=O)(=O)c1ccccc1)Nc1ccc(Cl)cn1 | 0.2% | -7.3% | 5.4% | -22.3% | 16.5% | 10.1%
Cc1[nH]c(=S)sc1Cc1ccc(Cl)c(Cl)c1 | · | 31.6µM* | · | · | · | ·
COc1ccc(C2CC(=O)N3CN(Cc4ccco4)CSC3=C2C#N)cc1 (centres undefined) | 1.7% | ? | 7.8% | -24.4% | -17.6% | 3.8%
C/C(O)=C(/C#N)c1nc2ccccc2[nH]1 | -1.9% | 19.2% | -1.1% | 7.9% | -11.9% | 2.2%
CC(C)(C)c1ccc(-c2cc(C[C@H]3CNCC[C@H]3CC(=O)N3CCC(n4c(=O)[nH]c5ccccc54)CC3)no2)cc1 | · | 31.6µM* | · | · | · | ·
CC1CCCCC1NC(=O)COC(=O)c1c2c(nc3ccccc13)/C(=C/c1ccco1)CC2 (centres undefined) | 15.8% | ? | -3.2% | -22.3% | 44.7µM* | -36.3%
